# “And” between values parts separate entries of the source, which are not always exact repeats. Identical values can stand only once. Inconclusive results are not listed. The source made the active and inactive calls. How the source made its calls, unless noted: active means hit-call score of the fitted dose curve at least 0.9, where 1 is the maximum; inactive means score below 0.9.
# Experiments:
# [1] = target: Glucocorticoid receptor (Homo sapiens) (UniProt P04150); test: ATG_GR_TRANS: Attagene TRANS-FACTORIAL HepG2 Assay for human Glucocorticoid Receptor (GR) (AID 2282978; active means hit-call score of the fitted dose curve at least 0.9, where 1 is the maximum;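 further: activators score as hits since higher reporter transcript over DMSO is fitted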); conditions: HepG2 Attagene TRANS GR reporter, mRNA transcription
# Method in brief: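 HepG2 transient transfection, multiple reporter units, GAL4-UAS under NR-GAL4 chimera control. 24 h treatment. Reporter mRNA by RT-PCR/CE fluorescence, DMSO as negative control.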
# [2] = target: Bile acid receptor (Homo sapiens) (UniProt Q96RI1); test: ATG_FXR_TRANS: Attagene TRANS-FACTORIAL HepG2 Assay for Farnesoid X Receptor (FXR) (AID 2282979; active means hit-call score of the fitted dose curve at least 0.9, where 1 is the maximum;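 further: hits raise reporter mRNA above DMSO so AC50 marks FXR activation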); conditions: HepG2 Attagene TRANS FXR-GAL4 reporter transcription
# Method in brief: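 Reporter transcripts from transfected HepG2 cells were measured 24 h after dosing, using RT-PCR with capillary electrophoresis of 6-FAM-labelled fragments. The read-out reflects activity of exogenous FXR-Gal4 chimera on GAL4-UAS units, with induction relative to DMSO.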
# [3] = target: Oxysterols receptor LXR-alpha (Homo sapiens) (UniProt Q13133); test: ATG_LXRa_TRANS: Attagene TRANS-FACTORIAL HepG2 Assay for human Liver X Receptor alpha (LXRa) (AID 2282980; active means hit-call score of the fitted dose curve at least 0.9, where 1 is the maximum); conditions: HepG2 Attagene TRANS reporter, LXRa transactivation
# Method in brief: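 Chemical-induced reporter mRNA measured by RT-PCR with fluorescent labelling and capillary electrophoresis after 24 h dosing of transiently transfected HepG2 cells expressing exogenous NR-Gal4 chimeras; increases scored against DMSO baseline.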
# [4] = target: Oxysterols receptor LXR-beta (Homo sapiens) (UniProt P55055); test: ATG_LXRb_TRANS: Attagene TRANS-FACTORIAL HepG2 Assay for human Liver X Receptor beta (LXRb) (AID 2282981; active means hit-call score of the fitted dose curve at least 0.9, where 1 is the maximum); conditions: HepG2 Attagene TRANS GAL4-LXRb reporter, mRNA
# Method in brief: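 HepG2 cells transiently transfected with multiple reporter transcription units carrying chimeric NR-Gal4 proteins acting on GAL4-UAS reporters; compound exposure 24 h. Reporter mRNA quantified by RT-PCR, 6-FAM labelling, HpaI digestion and capillary electrophoresis; gain of signal versus DMSO.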
# [5] = ATG_M_06_TRANS: Attagene TRANS-FACTORIAL HepG2 Assay for M06 Transcription Factor (Internal Marker) (AID 2282983; active means hit-call score of the fitted dose curve at least 0.9, where 1 is the maximum;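 further: reporter transcript level by RT-PCR then capillary electrophoresis fluorescence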); conditions: HepG2 Attagene TRANS M06 internal marker reporter
# Method in brief: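 Cells: HepG2, transient multi-reporter transfection. Exposure: 24 h. Detection: RT-PCR, 6-FAM labelling, HpaI digestion (2 h, 37 °C), capillary electrophoresis. Baseline: DMSO.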
# [6] = target: Transcriptional activator Myb (Homo sapiens) (UniProt P10242); test: ATG_Myb_CIS: Attagene CIS-FACTORIAL HepG2 Assay for human Myeloblastosis (Myb) Proto-Oncogene Transcription Factor (AID 2282986); conditions: HepG2 Attagene CIS-FACTORIAL Myb reporter transcription; actives raise or lower the signal
# Method in brief: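 Multiplexed cis-reporter system in HepG2: transient transfection, 24 h treatment, mRNA readout by RT-PCR and capillary electrophoresis. Both increases and decreases are scored versus DMSO negative control.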
# [7] = target: Nuclear respiratory factor 1 (Homo sapiens) (UniProt Q16656); test: ATG_NRF1_CIS: Attagene CIS-FACTORIAL HepG2 Assay for human Nuclear Respiratory Factor 1 (NRF1) Orphan Gene (AID 2282987); conditions: HepG2 NRF1 cis-element reporter, Attagene multiplex; actives raise or lower the signal
# Method in brief: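 Endogenous factor activity was captured via cis-element-driven reporter transcripts in HepG2 cells. Following 24 h chemical treatment, transcripts were quantified by RT-PCR and capillary electrophoresis.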
# [8] = ATG_NFI_CIS: Attagene CIS-FACTORIAL HepG2 Assay for human Nuclear Factor I (NFI) (AID 2282989); conditions: HepG2 cis-regulatory reporter, NFI response element transcription; actives raise or lower the signal
# Method in brief: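 Reporter transcription driven by endogenous transcription factors in HepG2 cells; 24 h treatment. Quantitation by labelled RT-PCR fragments on capillary electrophoresis, gain- or loss-of-signal relative to DMSO.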
# [9] = target: Myc proto-oncogene protein (Homo sapiens) (UniProt P01106); test: ATG_Myc_CIS: Attagene CIS-FACTORIAL HepG2 Assay for human Myelocytomatosis (Myc) Proto-Oncogene Transcription Factor (AID 2282990); conditions: HepG2, Attagene cis-reporter transcription factor activity; actives raise or lower the signal
# Method in brief: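 HepG2 cells transiently transfected with multiple cis-promoter-driven reporter transcription units, so endogenous TF activity is read. After 24 h compound exposure, reporter mRNA was quantified by RT-PCR, 6-FAM labelling, HpaI digestion and capillary electrophoresis; bidirectional fit versus DMSO.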
# [10] = ATG_NF_kB_CIS: Attagene CIS-FACTORIAL HepG2 Assay for human Nuclear Factor Kappa B (NF-kB) (AID 2282991); conditions: HepG2 Attagene cis-factorial NF-kB reporter mRNA; actives raise or lower the signal
# Method in brief: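 After 24 h compound incubation, transfected HepG2 cells yield total RNA; reporter cDNA is PCR-amplified, end-labelled with 6-FAM, HpaI-digested and analysed on a genetic analyser. Endogenous factor activity, DMSO-referenced bidirectional fit.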
# [11] = ATG_NRF2_ARE_CIS: Attagene CIS-FACTORIAL HepG2 Assay for human Nuclear Factor Erythroid 2 Related Factor 2 (NFR2) response to Antioxidant Response Elements (ARE) (AID 2282992); conditions: HepG2 Attagene ARE/NRF2 reporter, transcription factor activity; actives raise or lower the signal;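 on AC50: reporter mRNA level measured by RT-PCR and capillary electrophoresis fluorescence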
# Method in brief: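 Transient MRTU transfection of HepG2; 24 h compound exposure; TriZol RNA, RT with oligo(dT), PCR, 6-FAM primer extension, HpaI cut, CE. Bidirectional fit vs DMSO.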
# [12] = ATG_Oct_MLP_CIS: Attagene CIS-FACTORIAL HepG2 Assay for human Octamer-Binding Transcription Factor (Oct) (AID 2282993); conditions: HepG2 Attagene cis-factorial Oct reporter, mRNA; actives raise or lower the signal
# Method in brief: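 Transfected HepG2 cells, 24 h treatment. Reporter mRNA quantified by RT-PCR–capillary electrophoresis; bidirectional fitting against DMSO.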
# [13] = BSK_3C_TissueFactor: BioMAP Diversity Plus: 3C Assay for Tissue Factor Biomarker Activity (AID 2282997); conditions: BioMAP 3C HUVEC, tissue factor biomarker readout; actives raise or lower the signal
# Method in brief: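 Dosing of human umbilical vein endothelial cells preceded a 24 h incubation. Tissue Factor was then read by ELISA, with increases and decreases both scored relative to DMSO controls.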
# [14] = BSK_3C_uPAR: BioMAP Diversity Plus: 3C Assay for Urokinase-type plasminogen activator receptor (uPAR) Biomarker Activity (AID 2282998); conditions: BioMAP 3C HUVEC, uPAR biomarker ELISA; actives raise or lower the signal
# Method in brief: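 Readout: ELISA for surface uPAR. System: human umbilical vein endothelial primary cells, 24 h after chemical exposure. Analysis: bidirectional fit, DMSO baseline.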
# [15] = BSK_3C_VCAM1: BioMAP Diversity Plus: 3C Assay for Vascular cell adhesion molecule 1 (VCAM1) Biomarker Activity (AID 2282999); conditions: BioMAP 3C HUVEC, VCAM1 ELISA, cytokine-stimulated; actives raise or lower the signal
# Method in brief: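 Human umbilical vein endothelial cells were dosed with compound for 24 h, after which cell-surface VCAM-1 was quantified by ELISA. Bidirectional curve fitting used DMSO as negative control and activity baseline.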
# [16] = target: Hepatocyte nuclear factor 4-alpha (Homo sapiens) (UniProt P41235); test: ATG_HNF4a_TRANS: Attagene TRANS-FACTORIAL HepG2 Assay for human Hepatocyte Nuclear Factor 4 alpha (HNF4a) (AID 2282982; active means hit-call score of the fitted dose curve at least 0.9, where 1 is the maximum); conditions: HepG2 HNF4a transactivation reporter, mRNA readout
# Method in brief: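 HepG2 cells transiently transfected with multiplexed GAL4-UAS reporter units responsive to chimeric NR-GAL4 proteins; compound exposure 24 h. Reporter mRNA quantified by RT-PCR, 6-FAM labelling, HpaI digestion and capillary electrophoresis; gain of signal versus DMSO baseline.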
# [17] = ATG_M_32_TRANS: Attagene TRANS-FACTORIAL HepG2 Assay for M32 Transcription Factor (Internal Marker) (AID 2282984; active means hit-call score of the fitted dose curve at least 0.9, where 1 is the maximum;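 further: transcript level of a background control reporter unit measured by RT-PCR and capillary electrophoresis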); conditions: HepG2 Attagene TRANS M32 internal marker reporter
# Method in brief: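 HepG2 cells transiently transfected with multiple GAL4-UAS reporter transcription units, dosed for 24 hours; reporter mRNA quantified by RT-PCR, 6-FAM primer extension, HpaI digestion and capillary electrophoresis. Gain-of-signal fitted versus DMSO baseline; internal background-control marker.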
# [18] = target: Cellular tumor antigen p53 (Homo sapiens) (UniProt P04637); test: ATG_p53_CIS: Attagene CIS-FACTORIAL HepG2 Assay for human p53 Transcription Factor (AID 2282994); conditions: HepG2 p53 cis-element reporter, Attagene mRNA; actives raise or lower the signal
# Method in brief: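 HepG2, transient MRTU transfection (cis promoter elements, endogenous TFs); 24 h dosing; RNA isolation, RT-PCR, 6-FAM primer extension, HpaI digest, CE fluorescence; bidirectional fit vs DMSO.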
# [19] = target: Nuclear receptor subfamily 4 group A member 2 (Homo sapiens) (UniProt P43354); test: ATG_NURR1_TRANS: Attagene TRANS-FACTORIAL HepG2 Assay for human Nuclear Receptor Related Protein 1 (NURR1) (AID 2282985; active means hit-call score of the fitted dose curve at least 0.9, where 1 is the maximum); conditions: HepG2 Attagene TRANS reporter, mRNA readout
# Method in brief: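 HepG2 cells transiently transfected with GAL4-UAS reporter units and chimeric NR-Gal4 constructs; chemical exposure 24 h. Reporter mRNA quantified by RT-PCR, fluorescent labelling and capillary electrophoresis; gain of signal fitted relative to DMSO baseline.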
# Chain of Transcriptional activator Myb (Homo sapiens) (P10242 whole entry, looked up): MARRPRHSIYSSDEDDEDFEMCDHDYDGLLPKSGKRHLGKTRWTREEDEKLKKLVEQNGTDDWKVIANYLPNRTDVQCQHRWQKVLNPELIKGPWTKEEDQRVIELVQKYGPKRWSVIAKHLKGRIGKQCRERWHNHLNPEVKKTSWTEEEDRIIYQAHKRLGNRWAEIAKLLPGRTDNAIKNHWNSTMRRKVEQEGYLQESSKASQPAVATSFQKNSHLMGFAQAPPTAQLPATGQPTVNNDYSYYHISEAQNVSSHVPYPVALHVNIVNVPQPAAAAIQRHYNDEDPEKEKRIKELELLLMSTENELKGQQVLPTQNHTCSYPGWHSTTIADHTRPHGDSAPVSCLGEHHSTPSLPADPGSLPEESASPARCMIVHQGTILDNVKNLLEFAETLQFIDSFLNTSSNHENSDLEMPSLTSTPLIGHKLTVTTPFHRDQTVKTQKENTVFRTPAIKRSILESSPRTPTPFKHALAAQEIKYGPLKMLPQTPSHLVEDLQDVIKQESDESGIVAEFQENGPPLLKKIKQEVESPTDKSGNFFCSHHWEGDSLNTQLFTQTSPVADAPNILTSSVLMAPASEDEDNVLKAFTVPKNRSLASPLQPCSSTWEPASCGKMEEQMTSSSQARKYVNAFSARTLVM
# Chain of Hepatocyte nuclear factor 4-alpha (Homo sapiens) (P41235 whole entry, looked up, the tested form may be a part): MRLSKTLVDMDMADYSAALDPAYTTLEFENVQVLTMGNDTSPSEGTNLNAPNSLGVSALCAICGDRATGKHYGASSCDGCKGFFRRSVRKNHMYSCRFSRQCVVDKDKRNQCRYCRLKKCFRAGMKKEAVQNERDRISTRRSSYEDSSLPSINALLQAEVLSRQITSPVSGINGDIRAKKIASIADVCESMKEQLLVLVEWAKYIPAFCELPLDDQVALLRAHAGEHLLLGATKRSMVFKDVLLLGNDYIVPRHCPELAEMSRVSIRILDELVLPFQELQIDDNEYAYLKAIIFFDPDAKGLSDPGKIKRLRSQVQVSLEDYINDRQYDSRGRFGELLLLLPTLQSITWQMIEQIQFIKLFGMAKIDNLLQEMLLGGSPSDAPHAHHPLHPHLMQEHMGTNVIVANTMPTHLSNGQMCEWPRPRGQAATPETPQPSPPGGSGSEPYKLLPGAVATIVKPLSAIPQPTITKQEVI
# Chain of Myc proto-oncogene protein (Homo sapiens) (P01106 whole entry, looked up): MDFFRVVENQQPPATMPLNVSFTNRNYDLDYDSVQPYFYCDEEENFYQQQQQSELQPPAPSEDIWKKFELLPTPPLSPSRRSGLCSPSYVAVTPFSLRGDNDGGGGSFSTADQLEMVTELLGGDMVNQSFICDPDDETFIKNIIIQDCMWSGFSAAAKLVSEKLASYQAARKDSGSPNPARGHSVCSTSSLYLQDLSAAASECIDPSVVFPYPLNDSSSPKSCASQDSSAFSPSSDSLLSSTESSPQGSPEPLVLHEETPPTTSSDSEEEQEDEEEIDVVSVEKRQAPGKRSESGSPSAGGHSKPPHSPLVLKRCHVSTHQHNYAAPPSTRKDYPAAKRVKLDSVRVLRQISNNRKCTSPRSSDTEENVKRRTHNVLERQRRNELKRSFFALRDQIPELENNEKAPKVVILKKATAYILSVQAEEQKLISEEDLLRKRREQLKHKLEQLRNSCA
# Chain of Nuclear receptor subfamily 4 group A member 2 (Homo sapiens) (P43354 whole entry, looked up, the tested form may be a part): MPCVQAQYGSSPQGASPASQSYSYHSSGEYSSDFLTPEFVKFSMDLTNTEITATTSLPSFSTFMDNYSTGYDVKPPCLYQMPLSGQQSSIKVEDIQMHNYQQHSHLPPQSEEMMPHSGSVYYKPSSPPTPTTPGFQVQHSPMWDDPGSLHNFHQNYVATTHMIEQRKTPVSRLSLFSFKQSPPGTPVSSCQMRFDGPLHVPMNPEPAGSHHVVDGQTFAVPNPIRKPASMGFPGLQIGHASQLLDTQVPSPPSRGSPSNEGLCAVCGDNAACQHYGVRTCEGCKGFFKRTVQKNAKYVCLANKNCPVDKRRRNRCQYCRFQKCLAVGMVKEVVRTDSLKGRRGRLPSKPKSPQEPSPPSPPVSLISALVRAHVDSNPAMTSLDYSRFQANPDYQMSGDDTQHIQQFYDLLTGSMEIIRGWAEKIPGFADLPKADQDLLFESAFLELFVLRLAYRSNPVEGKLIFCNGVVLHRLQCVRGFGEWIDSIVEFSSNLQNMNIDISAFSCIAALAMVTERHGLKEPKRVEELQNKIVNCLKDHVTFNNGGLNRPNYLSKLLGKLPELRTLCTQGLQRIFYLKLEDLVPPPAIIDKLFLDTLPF
# Chain of Oxysterols receptor LXR-beta (Homo sapiens) (P55055 whole entry, looked up, the tested form may be a part): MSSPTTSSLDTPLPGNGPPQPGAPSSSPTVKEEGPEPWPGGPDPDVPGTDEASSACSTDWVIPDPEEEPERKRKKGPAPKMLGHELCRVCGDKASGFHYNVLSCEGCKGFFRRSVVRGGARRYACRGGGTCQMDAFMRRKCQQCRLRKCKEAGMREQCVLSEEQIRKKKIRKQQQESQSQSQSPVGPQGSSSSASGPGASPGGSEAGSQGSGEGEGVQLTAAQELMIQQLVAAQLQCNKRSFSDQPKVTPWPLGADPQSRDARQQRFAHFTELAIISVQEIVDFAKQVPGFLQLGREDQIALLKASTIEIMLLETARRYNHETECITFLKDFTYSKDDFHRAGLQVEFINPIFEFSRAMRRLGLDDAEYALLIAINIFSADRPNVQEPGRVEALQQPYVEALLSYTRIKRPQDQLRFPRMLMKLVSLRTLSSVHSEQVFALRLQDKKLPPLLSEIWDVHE
# Chain of Glucocorticoid receptor (Homo sapiens) (P04150 whole entry, looked up, the tested form may be a part): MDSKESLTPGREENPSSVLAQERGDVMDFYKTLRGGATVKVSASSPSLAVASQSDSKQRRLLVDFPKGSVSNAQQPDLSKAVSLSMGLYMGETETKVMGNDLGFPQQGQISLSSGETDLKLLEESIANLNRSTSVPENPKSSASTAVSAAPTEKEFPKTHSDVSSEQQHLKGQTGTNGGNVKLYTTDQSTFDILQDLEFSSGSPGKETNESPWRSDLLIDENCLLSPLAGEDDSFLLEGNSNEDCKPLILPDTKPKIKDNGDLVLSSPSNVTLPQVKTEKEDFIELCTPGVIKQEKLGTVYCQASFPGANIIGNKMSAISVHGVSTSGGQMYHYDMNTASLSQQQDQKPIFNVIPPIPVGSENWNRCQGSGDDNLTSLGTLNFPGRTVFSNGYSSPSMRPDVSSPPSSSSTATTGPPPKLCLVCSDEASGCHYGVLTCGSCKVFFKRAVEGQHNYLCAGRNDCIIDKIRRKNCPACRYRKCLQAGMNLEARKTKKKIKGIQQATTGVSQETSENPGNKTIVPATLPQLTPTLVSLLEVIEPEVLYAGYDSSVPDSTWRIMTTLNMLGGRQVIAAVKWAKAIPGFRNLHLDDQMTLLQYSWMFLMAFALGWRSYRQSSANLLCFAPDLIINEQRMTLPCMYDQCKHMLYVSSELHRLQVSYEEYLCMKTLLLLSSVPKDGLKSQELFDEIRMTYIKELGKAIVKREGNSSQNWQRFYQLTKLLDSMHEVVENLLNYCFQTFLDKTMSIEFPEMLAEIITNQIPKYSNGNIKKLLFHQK
# Chain of Cellular tumor antigen p53 (Homo sapiens) (P04637 whole entry, looked up): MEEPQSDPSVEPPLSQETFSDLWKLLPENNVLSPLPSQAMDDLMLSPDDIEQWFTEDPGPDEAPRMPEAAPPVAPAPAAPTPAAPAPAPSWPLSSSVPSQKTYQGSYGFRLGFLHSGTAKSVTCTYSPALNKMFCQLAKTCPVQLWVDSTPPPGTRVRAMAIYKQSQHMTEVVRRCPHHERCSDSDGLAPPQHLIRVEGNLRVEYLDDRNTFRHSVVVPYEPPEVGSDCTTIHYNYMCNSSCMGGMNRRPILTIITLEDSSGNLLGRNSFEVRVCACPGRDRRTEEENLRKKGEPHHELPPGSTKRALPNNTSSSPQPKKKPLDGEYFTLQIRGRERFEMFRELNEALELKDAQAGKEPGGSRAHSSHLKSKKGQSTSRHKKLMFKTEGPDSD
# Chain of Nuclear respiratory factor 1 (Homo sapiens) (Q16656 whole entry, looked up): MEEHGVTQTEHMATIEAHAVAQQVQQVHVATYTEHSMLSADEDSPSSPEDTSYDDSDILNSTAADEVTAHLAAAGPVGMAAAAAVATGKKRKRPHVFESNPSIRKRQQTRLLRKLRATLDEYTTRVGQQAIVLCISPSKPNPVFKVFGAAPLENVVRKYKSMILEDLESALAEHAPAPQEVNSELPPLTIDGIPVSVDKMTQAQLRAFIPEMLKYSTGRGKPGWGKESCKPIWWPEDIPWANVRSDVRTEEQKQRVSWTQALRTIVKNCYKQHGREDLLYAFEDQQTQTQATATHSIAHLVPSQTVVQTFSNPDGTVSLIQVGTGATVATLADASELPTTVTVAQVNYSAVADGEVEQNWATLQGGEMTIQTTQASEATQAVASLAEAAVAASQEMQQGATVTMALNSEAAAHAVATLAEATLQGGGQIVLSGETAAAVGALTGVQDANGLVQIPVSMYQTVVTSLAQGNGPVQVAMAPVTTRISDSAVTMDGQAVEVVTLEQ
# Chain of Bile acid receptor (Homo sapiens) (Q96RI1 whole entry, looked up, the tested form may be a part): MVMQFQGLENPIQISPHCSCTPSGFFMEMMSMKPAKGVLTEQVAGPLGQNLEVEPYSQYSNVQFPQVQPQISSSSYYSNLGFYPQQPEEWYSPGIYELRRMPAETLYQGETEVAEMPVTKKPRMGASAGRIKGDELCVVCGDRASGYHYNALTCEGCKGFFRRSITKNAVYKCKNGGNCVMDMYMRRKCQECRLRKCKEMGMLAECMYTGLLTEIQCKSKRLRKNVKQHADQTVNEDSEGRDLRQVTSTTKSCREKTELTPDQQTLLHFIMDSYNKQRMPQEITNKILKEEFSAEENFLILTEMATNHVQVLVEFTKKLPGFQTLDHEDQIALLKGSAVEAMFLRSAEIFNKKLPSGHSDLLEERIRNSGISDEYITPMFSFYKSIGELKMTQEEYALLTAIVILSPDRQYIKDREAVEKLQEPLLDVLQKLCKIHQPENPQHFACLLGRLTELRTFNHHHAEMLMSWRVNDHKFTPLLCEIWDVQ
structure (smiles),measurement,setting,value
O=C(O)[C@H](O)[C@@H](O)C(=O)O,outcome,[1],inactive
same,outcome,[2],inactive
same,outcome,[3],inactive
same,outcome,[4],inactive
same,outcome,[5],inactive
same,outcome,[6],inactive
same,outcome,[7],inactive
same,outcome,[8],inactive
same,outcome,[9],inactive
same,outcome,[10],inactive
same,outcome,[11],inactive
same,outcome,[12],inactive
same,outcome,[13],inactive
same,outcome,[14],inactive
same,outcome,[15],inactive
c1ccc(C(O[C@@H]2CCCN(CCc3ccc4c(c3)OCO4)C2)c2ccccc2)cc1,outcome,[1],inactive
same,outcome,[16],inactive
same,outcome,[5],inactive
same,outcome,[17],inactive
same,outcome,[6],inactive
same,outcome,[7],inactive
same,outcome,[8],inactive
same,outcome,[9],inactive
same,AC50,[11],33 µM (active)
same,AC50,[12],23.3 µM (active)
same,AC50,[18],52.6 µM (active)
same,outcome,[13],inactive
same,AC50,[14],27.5 µM (active)
same,outcome,[15],inactive
NC(=O)NN=Cc1ccc([N+](=O)[O-])o1,outcome,[1],inactive
same,outcome,[16],inactive
same,outcome,[6],inactive
same,outcome,[8],inactive
same,outcome,[9],inactive
same,outcome,[10],inactive
same,AC50,[11],27.8 µM (active)
same,outcome,[12],inactive
same,outcome,[18],inactive
same,outcome,[13],inactive
same,outcome,[14],inactive
same,outcome,[15],inactive
c1ccc2c(c1)-c1cccc3c1c-2cc1ccccc13,outcome,[1],inactive
same,outcome,[3],inactive
same,outcome,[4],inactive
same,outcome,[16],inactive
same,outcome,[17],inactive
same,outcome,[19],inactive
same,outcome,[6],inactive
same,outcome,[8],inactive
same,outcome,[9],inactive
same,outcome,[10],inactive
same,AC50,[11],204 nM (active) and 29.8 µM (active)
same,outcome,[12],inactive
same,outcome,[13],inactive
same,outcome,[14],inactive
same,outcome,[15],inactive
CCn1nc(C)c2c1C(=O)NCC(c1ccc(O)cc1)=N2,outcome,[1],inactive
same,outcome,[4],inactive
same,outcome,[16],inactive
same,outcome,[17],inactive
same,outcome,[6],inactive
same,outcome,[7],inactive
same,outcome,[8],inactive
same,outcome,[9],inactive
same,outcome,[10],inactive
same,outcome,[11],inactive
same,outcome,[12],inactive
same,AC50,[18],2.9 µM (active)
same,outcome,[13],inactive
same,outcome,[14],inactive
same,outcome,[15],inactive
CCCCCCCC1CCC(=O)O1 (stereo unspecified),outcome,[1],inactive
same,outcome,[2],inactive
same,outcome,[17],inactive
same,outcome,[6],inactive
same,outcome,[9],inactive
same,outcome,[12],inactive
same,outcome,[18],inactive
same,outcome,[13],inactive
same,outcome,[14],inactive
same,outcome,[15],inactive
CCN(CC)C(=S)SSC(=S)N(CC)CC,outcome,[1],inactive
same,outcome,[2],inactive
same,outcome,[5],inactive
same,outcome,[17],inactive
same,AC50,[6],162 µM (active)
same,AC50,[8],158 µM (active)
same,AC50,[9],83.7 µM (active)
same,AC50,[10],27.6 µM (active)
same,AC50,[11],184 µM (active)
same,AC50,[12],144 µM (active)
same,AC50,[18],137 µM (active)
same,AC50,[13],20 µM (active)
same,AC50,[14],20.6 µM (active)
same,AC50,[15],28.9 µM (active)
COCc1nnc(-c2ccc[n+]([O-])c2)n1-c1c(Cl)c(Cl)cc2[nH]c(=O)c(=O)[nH]c12,outcome,[2],inactive
same,outcome,[16],inactive
same,outcome,[6],inactive
same,outcome,[7],inactive
same,outcome,[8],inactive
same,outcome,[9],inactive
same,outcome,[11],inactive
same,outcome,[12],inactive
same,outcome,[13],inactive
same,outcome,[14],inactive
same,outcome,[15],inactive
O=C(O)c1ccc2c(c1)nc(C(=O)NC1CCN(C3CC3)CC1)n2Cc1cc(-c2ccc(Cl)s2)on1,outcome,[2],inactive
same,outcome,[16],inactive
same,outcome,[5],inactive
same,outcome,[19],inactive
same,outcome,[6],inactive
same,outcome,[7],inactive
same,outcome,[8],inactive
same,outcome,[9],inactive
same,outcome,[10],inactive
same,outcome,[11],inactive
same,outcome,[12],inactive
same,outcome,[18],inactive
same,outcome,[13],inactive
same,outcome,[14],inactive
same,outcome,[15],inactive

# From PubChem BioAssay (EPA / NIEHS)
